According to PubChem BioAssay AID1159580 (chemical genetic matrix, 2015):
Where “and” joins values, the source holds several entries; their conditions need not be identical. Equal values may be shown once. In all, about 5,500 compounds went through this assay and about 2,000 (36%) were called active. Roughly 18% stayed inconclusive and do not appear here. Rule as the data show it: active = normalized growth mostly below about 0.91 (no sharp cut-off); inconclusive = no clear call, values can overlap the other calls; inactive = mostly above about 0.92. This is one part of the list.

Assay: chemical genetic growth profiling, strain panel (AID 1159580);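 also: tested at 20 µM; growth read once vehicle control cultures reached saturation at 30 °C; 1 = growth at the plate median or of vehicle wells; lower values mean less growth of the strain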
Settings: S. cerevisiae deletion strains, growth OD

Measured: normalized growth

CC1(C)C(=O)C=C[C@@]2(C)C1=C(O)C(=O)[C@]1(C)C2CC[C@@]2(C)[C@H](c3ccoc3)C[C@H]3O[C@]321 (stereo partly specified)
inactive: locus YAL021C, strain ccr4, hits give low values 0.995 | locus YAL030W, strain snc1, hits give low values 0.96 | locus YBR021W, strain FUR4, hits give low values 0.996 | locus YBR171W, strain sec66, hits give low values 0.916 | locus YBR229C, strain ROT2, hits give low values 0.923 | locus YCL069W, strain vba3, hits give low values 0.959 | locus YCR088W, strain abp1, hits give low values 0.962 | locus YDL005C, strain med2, hits give low values 0.957 | locus YDL040C, strain nat1, hits give low values 0.957 | locus YDL185W, strain tfp1, hits give low values 0.955 | locus YDR001C, strain nth1, hits give low values 0.967 | locus YDR069C, strain doa4, hits give low values 0.99 | locus YDR334W, strain swr1, hits give low values 0.965 | locus YDR335W, strain msn5, hits give low values 0.969 | locus YDR388W, hits give low values 0.982 | locus YEL037C, strain rad23, hits give low values 0.966 | locus YEL061C, strain CIN8 (second series), hits give low values 0.95 | locus YER016W, strain bim1, hits give low values 0.934 | locus YER110C, hits give low values 0.978 | locus YER111C, strain swi4, hits give low values 0.925 | locus YFR010W, strain ubp6, hits give low values 0.95 | locus YGL078C, strain dbp3, hits give low values 0.934 | locus YGL167C, strain pmr1, hits give low values 0.954 | locus YGL227W, strain vid30, hits give low values 0.949 | locus YGL240W, strain doc1, hits give low values 0.916 | locus YHR079C, strain IRE1 (second series), hits give low values 0.972 | locus YHR094C, strain hxt1, hits give low values 0.975 | locus YHR200W, strain rpn10, hits give low values 0.951 | locus YIL073C, strain SPO22, hits give low values 0.868 | locus YJL092W, strain hpr5, hits give low values 0.961 | locus YJL115W, strain asf1, hits give low values 0.969 | locus YJL134W, strain LCB3, hits give low values 0.966 | locus YJL154C, strain vps35, hits give low values 0.977 | locus YJL168C, strain set2, hits give low values 0.985 | locus YJL187C, strain SWE1, hits give low values 0.928 | locus YKL009W, strain mrt4, hits give low values 0.885 | locus YKL068W, hits give low values 0.942 | locus YKR026C, strain gcn3, hits give low values 0.965 | locus YKR091W, strain srl3, hits give low values 0.969 | locus YLL001W, strain dnm1, hits give low values 0.931 | locus YLL026W, hits give low values 0.944 | locus YLL041C, strain sdh2, hits give low values 0.991 | locus YLR102C, strain apc9, hits give low values 0.967 | locus YLR357W, strain rsc2, hits give low values 1.03 | locus YLR370C, strain arc18, hits give low values 0.959 | locus YLR384C, strain iki3, hits give low values 0.973 | locus YMR078C, strain ctf18, hits give low values 0.936 | locus YMR129W, hits give low values 0.969 | locus YMR231W, strain pep5, hits give low values 0.931 | locus YNL067W, strain RPL9B, hits give low values 0.876 | locus YNL183C, strain NPR1, hits give low values 0.848 | locus YNL209W, strain ssb2, hits give low values 0.943 | locus YNL248C, strain rpa49, hits give low values 0.938 | locus YNL250W, strain rad50, hits give low values 0.97 | locus YNL271C, strain bni1, hits give low values 0.96 | locus YNL298W, strain CLA4, hits give low values 0.922 | locus YNL322C, strain KRE1 (second series), hits give low values 0.981 | locus YNR049C, strain mso1, hits give low values 0.962 | locus YOL006C, strain TOP1, hits give low values 0.666 | locus YOL012C, strain htz1 0.626 | locus YOR080W, strain dia2, hits give low values 0.964 | locus YOR270C, strain vph1, hits give low values 0.897 | locus YOR316C, strain cot1, hits give low values 0.984 | locus YPL078C, strain atp4, hits give low values 0.939 | locus YPL106C, strain sse1, hits give low values 0.91 | locus YPR141C, strain kar3, hits give low values 0.96
active: locus YAL026C, strain drs2, hits give low values 0.893 | locus YBL061C, strain skt5, hits give low values 0.884 | locus YBR009C, strain hhf1, hits give low values 0.672 | locus YBR023C, strain chs3, hits give low values 0.908 | locus YBR231C, strain swc5, hits give low values 0.901 | locus YBR279W, strain paf1, hits give low values 0.908 | locus YCL011C, strain gbp2, hits give low values 0.827 | locus YCL016C, strain dcc1, hits give low values 0.901 | locus YCL029C, strain bik1, hits give low values 0.879 | locus YCL061C, strain MRC1, hits give low values 0.897 | locus YDL035C, strain GPR1, hits give low values 0.641 | locus YDL074C, strain BRE1, hits give low values 0.377 | locus YDL101C, strain DUN1, hits give low values 0.786 | locus YDL134C, strain PPH21, hits give low values 0.608 | locus YDL192W, strain arf1, hits give low values 0.743 | locus YDR101C, strain arx1, hits give low values 0.843 | locus YDR137W, strain rgp1, hits give low values 0.602 | locus YDR159W, strain sac3, hits give low values 0.549 | locus YDR162C, strain NBP2, hits give low values 0.226 | locus YDR195W, strain ref2 0.785 | locus YDR297W, strain sur2, hits give low values 0.869 | locus YDR318W, strain mcm21, hits give low values 0.762 | locus YDR392W, strain spt3, hits give low values 0.219 | locus YDR502C, strain sam2, hits give low values 0.833 | locus YEL003W, strain gim4, hits give low values 0.851 | locus YER015W, strain faa2, hits give low values 0.902 | locus YER155C, strain BEM2 (second series), hits give low values 0.814 | locus YER155C, strain BEM2, hits give low values 0.57 | locus YER167W, strain BCK2, hits give low values 0.768 | locus YGL086W, strain mad1, hits give low values 0.767 | locus YGL173C, strain kem1, hits give low values 0.872 | locus YGL248W, strain PDE1, hits give low values 0.766 | locus YGL253W, strain hxk2, hits give low values 0.871 | locus YGR078C, strain PAC10, hits give low values 0.513 | locus YGR135W, strain pre9, hits give low values 0.854 | locus YGR252W, strain gcn5, hits give low values 0.734 | locus YHR013C, strain ard1, hits give low values 0.842 | locus YHR027C, strain rpn1, hits give low values 0.917 | locus YHR030C, strain SLT2, hits give low values 0.697 and 0.536 | locus YHR079C, strain IRE1, hits give low values 0.821 | locus YHR129C, strain ARP1, hits give low values 0.613 | locus YHR142W, strain chs7, hits give low values 0.8 | locus YIL066C, strain RNR3, hits give low values 0.381 | locus YIL125W, strain kgd1, hits give low values 0.928 | locus YIR030C, strain dcg1, hits give low values 0.907 | locus YJL095W, strain BCK1 (second series), hits give low values 0.777 | locus YJL095W, strain BCK1, hits give low values 0.363 and 0.62 | locus YJL129C, strain trk1, hits give low values 0.776 | locus YJL164C, strain tpk1, hits give low values 0.838 | locus YJL166W, strain qcr8, hits give low values 0.748 | locus YJL187C, strain SWE1 (second series), hits give low values 0.808 | locus YJR043C, strain POL32, hits give low values 0.781 | locus YJR066W, strain TOR1, hits give low values 0.757 | locus YKL085W, strain MDH1 (second series), hits give low values 0.885 | locus YKL085W, strain MDH1, hits give low values 0.885 | locus YKL160W, strain elf1, hits give low values 0.872 | locus YKL190W, strain CNB1, hits give low values 0.751 | locus YKR001C, strain vps1, hits give low values 0.777 | locus YLR027C, strain aat2, hits give low values 0.791 | locus YLR039C, strain RIC1, hits give low values 0.404 | locus YLR058C, strain SHM2, hits give low values 0.782 | locus YLR113W, strain HOG1, hits give low values 0.776 | locus YLR221C, strain rsa3, hits give low values 0.759 | locus YLR258W, strain gsy2, hits give low values 0.88 | locus YLR262C, strain YPT6 (second series), hits give low values 0.624 | locus YLR262C, strain YPT6, hits give low values 0.382 | locus YLR268W, strain sec22, hits give low values 0.788 | locus YLR320W, strain mms22, hits give low values 0.639 | locus YLR342W, strain FKS1 (second series), hits give low values 0.578 | locus YLR342W, strain FKS1, hits give low values 0.881 | locus YLR371W, strain rom2, hits give low values 0.706 | locus YLR418C, strain cdc73, hits give low values 0.318 | locus YML016C, strain PPZ1, hits give low values 0.887 | locus YML032C, strain rad52, hits give low values 0.811 | locus YML120C, strain ndi1, hits give low values 0.884 | locus YML124C, strain tub3, hits give low values 0.922 | locus YMR058W, strain fet3, hits give low values 0.875 | locus YMR125W, strain sto1, hits give low values 0.876 | locus YMR205C, strain PFK2, hits give low values 0.674 | locus YMR223W, strain ubp8, hits give low values 0.865 | locus YMR307W, strain GAS1, hits give low values 0.502 | locus YNL071W, strain lat1, hits give low values 0.44 | locus YNL233W, strain BNI4, hits give low values 0.706 | locus YNL307C, strain MCK1, hits give low values 0.505 | locus YNR052C, strain pop2, hits give low values 0.863 | locus YOL147C, strain pex11, hits give low values 0.804 | locus YOR001W, strain rrp6, hits give low values 0.841 | locus YOR061W, strain CKA2, hits give low values 0.847 | locus YOR069W, strain VPS5, hits give low values 0.889 | locus YOR070C, strain gyp1, hits give low values 0.809 | locus YOR083W, strain WHI5, hits give low values 0.875 | locus YOR106W, strain vam3, hits give low values 0.801 | locus YOR136W, strain idh2, hits give low values 0.891 | locus YOR144C, strain elg1, hits give low values 0.855 | locus YOR184W, strain ser1, hits give low values 0.487 | locus YOR231W, strain MKK1, hits give low values 0.706 | locus YOR265W, strain rbl2, hits give low values 0.918 | locus YOR290C, strain snf2, hits give low values 0.84 | locus YPL051W, strain arl3, hits give low values 0.831 | locus YPL240C, strain hsp82, hits give low values 0.861 | locus YPL256C, strain CLN2, hits give low values 0.747 | locus YPR119W, strain clb2, hits give low values 0.915 | locus YPR163C, strain tif3, hits give low values 0.665 | locus YPR167C, strain met16, hits give low values 0.85 | strain wtn01, hits give low values 0.765
